Source: PubChem BioAssay AID1159580 (chemical genetic matrix, 2015)
The whole screen tested about 5,500 compounds, of which about 2,000 (36%) were called active. Roughly 18% stayed inconclusive and do not appear here. Rule as the data show it: active = normalized growth mostly below about 0.91 (no sharp cut-off); inconclusive = no clear call, values can overlap the other calls; inactive = mostly above about 0.92. The list shows a part of the results.

Experiment: chemical genetic growth profiling, strain panel (AID 1159580);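 also: tested at 20 µM; growth read once vehicle control cultures reached saturation at 30 °C; 1 = growth at the plate median or of vehicle wells; lower values mean less growth of the strain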
Settings: growth OD
[1] = S. cerevisiae deletion strains, locus YDL101C, strain DUN1, stronger effect = lower value
[2] = S. cerevisiae deletion strains, locus YHR030C, strain SLT2, stronger effect = lower value

Measured: normalized growth

CCCCCc1ccc(S(=O)(=O)Nc2ncc(C)cc2Br)cc1
inactive: S. cerevisiae deletion strains, locus YAR019C, strain CDC15, stronger effect = lower value 0.955 | S. cerevisiae deletion strains, locus YBL105C, strain PKC1, stronger effect = lower value 0.953 | S. cerevisiae deletion strains, locus YBR135W, strain CKS1, stronger effect = lower value 0.942 | S. cerevisiae deletion strains, locus YBR136W, strain MEC1, stronger effect = lower value 0.952 | S. cerevisiae deletion strains, locus YBR160W, strain CDC28, stronger effect = lower value 0.947 | S. cerevisiae deletion strains, locus YDL017W, strain CDC7, stronger effect = lower value 0.953 | S. cerevisiae deletion strains, locus YDL028C, strain MPS1, stronger effect = lower value 0.953 | [1] 0.962 | S. cerevisiae deletion strains, locus YDL108W, strain KIN28, stronger effect = lower value 0.951 | S. cerevisiae deletion strains, locus YDL132W, strain cdc53, stronger effect = lower value 0.962 | S. cerevisiae deletion strains, locus YDL214C, strain PRR2, stronger effect = lower value 0.832 | S. cerevisiae deletion strains, locus YDR052C, strain DBF4, stronger effect = lower value 0.962 | S. cerevisiae deletion strains, locus YDR054C, strain cdc34, stronger effect = lower value 0.945 | S. cerevisiae deletion strains, locus YDR226W, strain ADK1, stronger effect = lower value 0.959 | S. cerevisiae deletion strains, locus YDR477W, strain SNF1, stronger effect = lower value 0.873 | S. cerevisiae deletion strains, locus YER123W, strain YCK3, stronger effect = lower value 0.835 | S. cerevisiae deletion strains, locus YER133W, strain GLC7, stronger effect = lower value 0.884 | S. cerevisiae deletion strains, locus YFL009W, strain cdc4, stronger effect = lower value 0.957 | S. cerevisiae deletion strains, locus YFL029C, strain CAK1, stronger effect = lower value 0.949 | S. cerevisiae deletion strains, locus YFR003C, strain YPI1, stronger effect = lower value 0.959 | S. cerevisiae deletion strains, locus YFR019W, strain FAB1, stronger effect = lower value 0.939 | S. cerevisiae deletion strains, locus YFR028C, strain CDC14, stronger effect = lower value 0.95 | S. cerevisiae deletion strains, locus YGR040W, strain KSS1, stronger effect = lower value 0.865 | S. cerevisiae deletion strains, locus YGR052W, strain FMP48, stronger effect = lower value 0.847 | S. cerevisiae deletion strains, locus YGR092W, strain DBF2, stronger effect = lower value 0.769 | S. cerevisiae deletion strains, locus YHR079C, strain IRE1, stronger effect = lower value 0.835 | S. cerevisiae deletion strains, locus YHR082C, strain KSP1, stronger effect = lower value 0.857 | S. cerevisiae deletion strains, locus YHR205W, strain SCH9, stronger effect = lower value 0.702 | S. cerevisiae deletion strains, locus YIL147C, strain SLN1, stronger effect = lower value 0.96 | S. cerevisiae deletion strains, locus YJL095W, strain BCK1, stronger effect = lower value 0.789 | S. cerevisiae deletion strains, locus YJL128C, strain PBS2, stronger effect = lower value 0.852 | S. cerevisiae deletion strains, locus YJL157C, strain FAR1, stronger effect = lower value 0.863 | S. cerevisiae deletion strains, locus YJR016C, strain ILV3, stronger effect = lower value 0.96 | S. cerevisiae deletion strains, locus YJR066W, strain TOR1 (second series), stronger effect = lower value 0.856 | S. cerevisiae deletion strains, locus YJR066W, strain TOR1, stronger effect = lower value 0.906 | S. cerevisiae deletion strains, locus YKL067W, strain YNK1, stronger effect = lower value 0.853 | S. cerevisiae deletion strains, locus YKL101W, strain HSL1, stronger effect = lower value 0.78 | S. cerevisiae deletion strains, locus YKL193C, strain SDS22, stronger effect = lower value 0.964 | S. cerevisiae deletion strains, locus YKL203C, strain TOR2, stronger effect = lower value 0.936 | S. cerevisiae deletion strains, locus YLR133W, strain CKI1, stronger effect = lower value 0.845 | S. cerevisiae deletion strains, locus YLR403W, strain SFP1, stronger effect = lower value 0.779 | S. cerevisiae deletion strains, locus YML070W, strain DAK1, stronger effect = lower value 0.78 | S. cerevisiae deletion strains, locus YMR001C, strain CDC5, stronger effect = lower value 0.955 | S. cerevisiae deletion strains, locus YMR205C, strain PFK2 (second series), stronger effect = lower value 0.836 | S. cerevisiae deletion strains, locus YMR277W, strain FCP1, stronger effect = lower value 0.956 | S. cerevisiae deletion strains, locus YNL006W, strain LST8, stronger effect = lower value 0.968 | S. cerevisiae deletion strains, locus YNL020C, strain ARK1, stronger effect = lower value 0.796 | S. cerevisiae deletion strains, locus YNL161W, strain CBK1, stronger effect = lower value 0.961 | S. cerevisiae deletion strains, locus YNL183C, strain NPR1, stronger effect = lower value 0.806 | S. cerevisiae deletion strains, locus YNL207W, strain RIO2, stronger effect = lower value 0.968 | S. cerevisiae deletion strains, locus YNL222W, strain SSU72, stronger effect = lower value 0.951 | S. cerevisiae deletion strains, locus YNL307C, strain MCK1 (second series), stronger effect = lower value 0.811 | S. cerevisiae deletion strains, locus YOL078W, strain AVO1, stronger effect = lower value 0.95 | S. cerevisiae deletion strains, locus YOL136C, strain PFK27, stronger effect = lower value 0.818 | S. cerevisiae deletion strains, locus YOR061W, strain CKA2, stronger effect = lower value 0.815 | S. cerevisiae deletion strains, locus YOR119C, strain RIO1, stronger effect = lower value 0.893 | S. cerevisiae deletion strains, locus YOR231W, strain MKK1, stronger effect = lower value 0.783 | S. cerevisiae deletion strains, locus YOR329C, strain SCD5, stronger effect = lower value 0.957 | S. cerevisiae deletion strains, locus YPL031C, strain PHO85, stronger effect = lower value 0.882 | S. cerevisiae deletion strains, locus YPL153C, strain RAD53, stronger effect = lower value 0.829 | S. cerevisiae deletion strains, locus YPL204W, strain HRR25, stronger effect = lower value 0.843 | S. cerevisiae deletion strains, locus YPL209C, strain IPL1, stronger effect = lower value 0.955 | S. cerevisiae deletion strains, locus YPR025C, strain CCL1, stronger effect = lower value 0.955 | S. cerevisiae deletion strains, locus YPR106W, strain ISR1, stronger effect = lower value 0.921 | S. cerevisiae deletion strains, locus YPR111W, strain DBF20, stronger effect = lower value 0.903 | S. cerevisiae deletion strains, strain NNK1, stronger effect = lower value 0.923 | S. cerevisiae deletion strains, strain TSCII, stronger effect = lower value 0.955
active: [2] 0.568 | S. cerevisiae deletion strains, locus YKL048C, strain ELM1, stronger effect = lower value 0.793 | S. cerevisiae deletion strains, locus YLR113W, strain HOG1, stronger effect = lower value 0.674 | S. cerevisiae deletion strains, locus YPL256C, strain CLN2, stronger effect = lower value 0.792

CCCCCc1ccc(S(=O)(=O)Nc2cccnc2Oc2ccc(Cl)cc2)cc1
inactive: S. cerevisiae deletion strains, locus YAL013W, strain DEP1, stronger effect = lower value 0.988 | S. cerevisiae deletion strains, locus YBR229C, strain ROT2, stronger effect = lower value 1 | [1] 0.992 | S. cerevisiae deletion strains, locus YDL134C, strain PPH21, stronger effect = lower value 0.994 | S. cerevisiae deletion strains, locus YDR150W, strain NUM1, stronger effect = lower value 1 | S. cerevisiae deletion strains, locus YEL061C, strain CIN8, stronger effect = lower value 1 | S. cerevisiae deletion strains, locus YGR078C, strain PAC10, stronger effect = lower value 1 | [2] 0.965 | S. cerevisiae deletion strains, locus YHR087W, strain rtc3, stronger effect = lower value 0.987 | S. cerevisiae deletion strains, locus YJL187C, strain SWE1, stronger effect = lower value 0.998 | S. cerevisiae deletion strains, locus YJR043C, strain POL32, stronger effect = lower value 0.988 | S. cerevisiae deletion strains, locus YJR075W, strain HOC1, stronger effect = lower value 0.964 | S. cerevisiae deletion strains, locus YLR039C, strain RIC1, stronger effect = lower value 0.951 | S. cerevisiae deletion strains, locus YLR058C, strain SHM2 (second series), stronger effect = lower value 0.994 | S. cerevisiae deletion strains, locus YLR085C, strain ARP6, stronger effect = lower value 1 | S. cerevisiae deletion strains, locus YLR262C, strain YPT6, stronger effect = lower value 0.951 | S. cerevisiae deletion strains, locus YML094W, strain GIM5, stronger effect = lower value 0.998 | S. cerevisiae deletion strains, locus YMR219W, strain ESC1, stronger effect = lower value 0.996 | S. cerevisiae deletion strains, locus YMR263W, strain SAP30, stronger effect = lower value 0.997 | S. cerevisiae deletion strains, locus YMR307W, strain GAS1, stronger effect = lower value 0.992 | S. cerevisiae deletion strains, locus YNL128W, strain TEP1, stronger effect = lower value 1.01 | S. cerevisiae deletion strains, locus YNL153C, strain GIM3, stronger effect = lower value 1 | S. cerevisiae deletion strains, locus YNL298W, strain CLA4 (second series), stronger effect = lower value 1.01 | S. cerevisiae deletion strains, locus YNL322C, strain KRE1, stronger effect = lower value 0.995 | S. cerevisiae deletion strains, locus YNR030W, strain Alg12, stronger effect = lower value 0.984 | S. cerevisiae deletion strains, locus YOL006C, strain TOP1, stronger effect = lower value 0.986 | S. cerevisiae deletion strains, locus YPL055C, strain LGE1, stronger effect = lower value 0.989 | S. cerevisiae deletion strains, locus YPL241C, strain CIN2, stronger effect = lower value 1.08 | S. cerevisiae deletion strains, locus YPR135W, strain CTF4, stronger effect = lower value 1.02 | S. cerevisiae strains, strain wild type, stronger effect = lower value 1
